The nature of experiment [1]: modulation of C. elegans fzo-1 (AID 1259413).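 Also: fzo-1 mutant C. elegans worms in liquid wells.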 The note with it: C. elegans fzo-1 modulator screen, mean read-out; stronger effect = higher value.
Experiment [2] can be described thus: differential killing of epithelial or mesenchymal cells, primary screen, imaging, PC-3E GFP, TEM4-18 mCherry, co-culture (AID 1345086;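 active = compounds killing one labelled cell type while sparing the other, by normalised counts and ratio limits, not self-fluorescent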;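 as to all read-outs here: cells exposed to compound for 72 h before imaging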;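 as to red/green cell ratio (normalised): normalised mesenchymal count divided by normalised epithelial count so high means epithelial killing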). The note with it: imaging cell counts, at 1 µM; for red/green cell ratio (normalised): actives lie on both sides, counts scaled to control wells, 1 = unselective.
A short description of experiment [3]: growth inhibition of DIPG glioma cells, dose response, cell-based, SU-DIPG-XVII, MIPE5.0, CellTiter-Glo, qHTS (AID 1347060; cut-off not given, nearly all actives have AC50 up to about 26 µM;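 as to AC50: cells exposed to compound for 48 hours before viability readout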). The note with it: SU-DIPG-XVII viability, CellTiter-Glo ATP luminescence. On the technique in general: ATP-based viability assays read luminescence as a measure of living cells.
Experiment [4] in a line: growth inhibition of DIPG glioma cells, dose response, cell-based, SU-DIPG-XIII, MIPE4.0, CellTiter-Glo, qHTS (AID 1347061; cut-off not given, nearly all actives have AC50 up to about 37 µM;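 also: cells exposed to compound for 48 hours before readout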). The settings on record: SU-DIPG-XIII viability, CellTiter-Glo ATP luminescence.
Experiment [5] in a line: growth inhibition of DIPG glioma cells, dose response, cell-based, JHH-DIPG-1, MIPE4.0, CellTiter-Glo, qHTS (AID 1347062; cut-off not given, nearly all actives have AC50 up to about 27 µM;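 as to AC50: cells exposed to compound for two days before readout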). The settings on record: JHH-DIPG-1 viability, CellTiter-Glo ATP luminescence.
Experiment [6] in a line: growth inhibition of DIPG glioma cells, dose response, cell-based, SU-DIPG-IV, MIPE4.0, CellTiter-Glo, qHTS (AID 1347063; cut-off not given, nearly all actives have AC50 up to about 30 µM;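 also: compound exposure lasted 48 hours before the viability readout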). The settings on record: SU-DIPG-IV viability, CellTiter-Glo ATP luminescence.
In experiment [7] the test system is Aerobactin synthetase IucA (Klebsiella pneumoniae). Put plainly: IucA aerobactin synthetase inhibitors, biochemical, Tocris library, absorbance (AID 1345561).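 Also: 100% = enzyme without compound and 0% = no enzyme.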 The note with it: purified IucA enzyme assay, absorbance (OD) read-out; stronger effect = lower value;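 tested at 8 µM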.
Experiment [8] can be described thus: growth inhibition of DIPG glioma cells, dose response, cell-based, SU-DIPG-XIII, MIPE5.0, CellTiter-Glo, qHTS (AID 1347064; cut-off not given, nearly all actives have AC50 up to about 23 µM;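 as to AC50: cells exposed to compound for 48 hours before the viability read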). The settings on record: SU-DIPG-XIII viability, CellTiter-Glo ATP luminescence.
Where [9] appears, read: measured here: epithelial PC-3E GFP cell survival.
The mark [10] stands for this setting: measured here: mesenchymal TEM4-18 mCherry cell survival.

These results are taken from PubChem BioAssay.

Molecules are shown by their SMILES. Results filed as inconclusive are left out. Active and inactive are the calls of the source. Unless noted, no rule for the calls is given here.

Consider `COc1ccc(CC2c3cc(OC)c(OC)cc3CC[N+]2(C)CCC(=O)OCCCCCOC(=O)CC[N+]2(C)CCc3cc(OC)c(OC)cc3C2Cc2ccc(OC)c(OC)c2)cc1OC` (configuration not stated), for which, in experiment [1], the mean signal was 250 (inactive). Further, in experiment [2], the red/green cell ratio (normalised) was 0.8 (inactive). For the same molecule, the normalised cell number in experiment [2] (setting [9]) worked out at 1.18; in experiment [2] (setting [10]), 0.94. For the same molecule, the molecule was classed as inactive in experiment [3], in experiment [4], in experiment [5] and in experiment [6].

In the case of `COc1ccccc1N1CCN(CC(O)COc2cccc3ccccc23)CC1` (configuration not stated), the mean signal in experiment [1] is 202 (inactive). Also, in experiment [2], the red/green cell ratio (normalised) was 0.7 (inactive). Further, the normalised cell number in experiment [2] (setting [9]) was 1.13; in experiment [2] (setting [10]) it was 0.8. In addition, the remaining activity in experiment [7] was 100% (inactive). The result in experiment [4] and in experiment [5] was inactive.

Consider `CCCN[C@H]1CCc2nc(N)sc2C1`, for which the mean signal in experiment [1] is 239 (inactive). For the same molecule, the red/green cell ratio (normalised) in experiment [2] is 0.69 (inactive). The normalised cell number in experiment [2] (setting [9]) was 1.3; in experiment [2] (setting [10]), 0.89. Besides, the molecule was called inactive in experiment [3], in experiment [4], in experiment [5] and in experiment [8].

Turning to `CC(N)C12CC3CC(CC(C3)C1)C2` (configuration not stated), in experiment [1], the mean signal was 212 (inactive). For the same molecule, the red/green cell ratio (normalised) in experiment [2] is 0.95 (inactive). Also, the normalised cell number in experiment [2] (setting [9]) worked out at 1.11; in experiment [2] (setting [10]), 1.06. In addition, the molecule was classed as inactive in experiment [3], in experiment [4], in experiment [5], in experiment [6] and in experiment [8].

As for `N#Cc1ccc(C(c2ccc(C#N)cc2)n2cncn2)cc1`, in experiment [1], the mean signal is 236 (inactive). The red/green cell ratio (normalised) in experiment [2] was 1.05 (inactive). Also, the normalised cell number in experiment [2] (setting [9]) was found to be 1.21; in experiment [2] (setting [10]), 1.28. The molecule was called inactive in experiment [3], in experiment [5] and in experiment [8].

In the case of `CCc1c2c(nc3ccc(OC(=O)N4CCC(N5CCCCC5)CC4)cc13)-c1cc3c(c(=O)n1C2)COC(=O)[C@]3(O)CC`, the mean signal in experiment [1] is 270 (inactive). Also, the red/green cell ratio (normalised) in experiment [2] is 1.07 (inactive). Also, the normalised cell number amounted to 0.32 in experiment [2] (setting [9]) and 0.34 in experiment [2] (setting [10]). The remaining activity in experiment [7] was 108% (inactive). Moreover, the figures for the concentration at half-maximal activity (AC50) in experiment [3] and in experiment [6] were 0.263 µM (active) and 4.69 µM (active), respectively.

In the case of `CNNCc1ccc(C(=O)NC(C)C)cc1`, the mean signal in experiment [1] is 227 (inactive). In addition, the red/green cell ratio (normalised) in experiment [2] is 1.09 (inactive). Further, the normalised cell number stood at 0.95 in experiment [2] (setting [9]) and 1.03 in experiment [2] (setting [10]). Besides, the molecule was called inactive in experiment [3], in experiment [4], in experiment [5] and in experiment [8].

As to `COc1ccc2nc(S(=O)Cc3ncc(C)c(OC)c3C)[nH]c2c1` (configuration not stated), the mean signal in experiment [1] is 241 (inactive). The red/green cell ratio (normalised) in experiment [2] is 0.98 (inactive). The results for the normalised cell number in experiment [2] (setting [9]) and in experiment [2] (setting [10]) were 0.98 and 0.96, respectively. The remaining activity in experiment [7] is 103% (inactive). The call in experiment [3], in experiment [5], in experiment [6] and in experiment [8] was inactive.

With `O=C(O)CCNC(=O)c1ccc(N=Nc2ccc(O)c(C(=O)O)c2)cc1`, the mean signal in experiment [1] was 240 (inactive). Moreover, in experiment [2], the red/green cell ratio (normalised) is 1.02 (inactive). Moreover, the normalised cell number in experiment [2] (setting [9]) worked out at 1.19; in experiment [2] (setting [10]) it was 1.21. Moreover, the molecule was classed as inactive in experiment [3], in experiment [4], in experiment [5] and in experiment [8].

Consider `CCN(CC)CCOc1ccc(/C(=C(\Cl)c2ccccc2)c2ccccc2)cc1`, for which the mean signal in experiment [1] was 199 (inactive). Besides, the red/green cell ratio (normalised) in experiment [2] was 1.05 (inactive). Moreover, the normalised cell number in experiment [2] (setting [9]) worked out at 1.43; in experiment [2] (setting [10]), 1.5. The AC50 is 8.33 µM (active) in experiment [3] and 11.8 µM (active) in experiment [8].

Regarding `Nc1nnc(-c2cccc(Cl)c2Cl)c(N)n1`, the mean signal in experiment [1] is 281 (inactive). The red/green cell ratio (normalised) in experiment [2] is 0.86 (inactive). Moreover, the normalised cell number in experiment [2] (setting [9]) was 1.05; in experiment [2] (setting [10]), 0.91. In addition, the molecule was classed as inactive in experiment [3], in experiment [4] and in experiment [8].

For `Nc1nc2c(ncn2COC(CO)CO)c(=O)[nH]1`, the mean signal in experiment [1] was 268 (inactive). Besides, the red/green cell ratio (normalised) in experiment [2] is 1.03 (inactive). Further, the normalised cell number in experiment [2] (setting [9]) amounted to 1.04; in experiment [2] (setting [10]), 1.07. Moreover, the result in experiment [3] was inactive. Further, the concentration at half-maximal activity (AC50) in experiment [5] was 16.6 µM (active); in experiment [6], 20.9 µM (active).

Turning to `Oc1ccc(C2CNCCc3c2cc(O)c(O)c3Cl)cc1` (configuration not stated), the mean signal in experiment [1] is 286 (inactive). In addition, in experiment [2], the red/green cell ratio (normalised) is 1.06 (inactive). Further, the values for the normalised cell number in experiment [2] (setting [9]) and in experiment [2] (setting [10]) were 1.1 and 1.17, respectively. For the same molecule, the remaining activity in experiment [7] is 110% (inactive). The molecule was called inactive in experiment [3], in experiment [4], in experiment [5] and in experiment [8].

`CCCc1nc(C)c2c(=O)[nH]c(-c3cc(S(=O)(=O)N4CCN(CC)CC4)ccc3OCC)nn12`: the mean signal in experiment [1] is 298 (inactive). In addition, in experiment [2], the red/green cell ratio (normalised) is 0.94 (inactive). Further, the normalised cell number was determined as 1.1 in experiment [2] (setting [9]) and 1.03 in experiment [2] (setting [10]). In addition, the result in experiment [3] and in experiment [8] was inactive. Further, the AC50 was 13.2 µM (active) in experiment [4], 18.7 µM (active) in experiment [5] and 4.18 µM (active) in experiment [6].

For the molecule `Clc1ccccc1C(c1ccccc1)(c1ccccc1)n1ccnc1`, the mean signal in experiment [1] was 209 (inactive). The red/green cell ratio (normalised) in experiment [2] was 1.09 (inactive). Moreover, the normalised cell number in experiment [2] (setting [9]) worked out at 1.31; in experiment [2] (setting [10]), 1.43. Besides, in experiment [3], the AC50 is 23.5 µM (active). Besides, the molecule was called inactive in experiment [4], in experiment [5] and in experiment [6].

Take `COCCCC/C(=N\OCCN)c1ccc(C(F)(F)F)cc1`: the mean signal in experiment [1] is 245 (inactive). Further, in experiment [2], the red/green cell ratio (normalised) was 0.92 (inactive). The normalised cell number came out at 1.1 in experiment [2] (setting [9]) and 1.01 in experiment [2] (setting [10]). The remaining activity in experiment [7] is 125% (inactive). The call in experiment [5] and in experiment [6] was inactive.

As to `O=C(NCCO[N+](=O)[O-])c1cccnc1`, the mean signal in experiment [1] was 264 (inactive). Besides, the red/green cell ratio (normalised) in experiment [2] is 0.94 (inactive). The normalised cell number is 1.18 in experiment [2] (setting [9]) and 1.11 in experiment [2] (setting [10]). Further, in experiment [7], the remaining activity was 106% (inactive). The result in experiment [3], in experiment [4] and in experiment [6] was inactive.

Consider `NS(=O)(=O)c1cc(C(=O)O)c(NCc2ccco2)cc1Cl`, for which, in experiment [1], the mean signal was 263 (inactive). Further, the red/green cell ratio (normalised) in experiment [2] is 1.08 (inactive). In addition, the normalised cell number in experiment [2] (setting [9]) was 1.05; in experiment [2] (setting [10]) it was 1.14. Also, in experiment [4], the call was inactive.

For the molecule `CC(C)[C@H](N)C(=O)OCCOCn1cnc2c(=O)[nH]c(N)nc21`, in experiment [1], the mean signal is 266 (inactive). Besides, the red/green cell ratio (normalised) in experiment [2] was 0.91 (inactive). The values for the normalised cell number in experiment [2] (setting [9]) and in experiment [2] (setting [10]) were 1.13 and 1.03, respectively. The call in experiment [3], in experiment [4], in experiment [5], in experiment [6] and in experiment [8] was inactive.

`COc1cc2nc(N3CCN(C(=O)C4CCCO4)CC3)nc(N)c2cc1OC` (configuration not stated): in experiment [1], the mean signal was 236 (inactive). Besides, the red/green cell ratio (normalised) in experiment [2] was 0.95 (inactive). Besides, the normalised cell number came to 0.99 in experiment [2] (setting [9]) and 0.94 in experiment [2] (setting [10]). In addition, the remaining activity in experiment [7] was 115% (inactive). For the same molecule, the molecule was called inactive in experiment [4], in experiment [5] and in experiment [6].

As for `Cc1cnc(NC(=O)C2=C(O)c3ccccc3S(=O)(=O)N2C)s1`, the mean signal in experiment [1] is 257 (inactive). In addition, in experiment [2], the red/green cell ratio (normalised) is 0.91 (inactive). Moreover, the normalised cell number in experiment [2] (setting [9]) worked out at 1.16; in experiment [2] (setting [10]) it was 1.05. For the same molecule, the call in experiment [3], in experiment [5], in experiment [6] and in experiment [8] was inactive.

The remaining activity is the signal under treatment as a percentage of the control signal. As usually defined, the AC50 is the concentration at which the activity in the assay is half-maximal.
